BoNT-A LC inh2 = blocks Botulinum neurotoxin A light chain protease; 0.17% of 360,000 active; inhibition, % at 10 µM; multiplex microsphere protease substrate cleavage, flow cytometry; note: plate controls were buffer without enzyme for full effect and enzyme alone for no effect
Anthrax LF inh2 = inhibitors of Bacillus anthracis lethal factor protease | P15917 | multiplex microsphere protease cleavage assay, LF | inhibition, % at 10 µM | 0.12% of 360,000 active; note: plate controls were buffer without enzyme for full effect and enzyme alone for no effect
Bead autofluor = flagged as autofluorescent in microsphere protease counterscreen; 3.1% of 360,000 active; compound autofluorescence counterscreen, microsphere flow cytometry; active compounds read high; fluorescence intensity (test concentration not listed); in the data active = fluorescence intensity above about 16000; inconclusive = no clear call, values can overlap the other calls
BoNT-F LC inh = blocks Botulinum neurotoxin F light chain protease. 0.22% of 360,000 active. Multiplex microsphere protease cleavage assay, flow cytometry. inhibition, % at 10 µM. AID 588497; in the data active = inhibition above about 35%, passing the limit was not always enough; inconclusive = no clear call, values can overlap the other calls; note: plate controls were buffer without enzyme for full effect and enzyme alone for no effect
Starred values were filed as active, the others as inactive; ? = inconclusive. This is a sample that favours compounds with a hit; in the whole collection about 3.5% have one here. Cut-off read from the data, not from the text of the source, unless noted: active = inhibition above about 30%; inconclusive = no clear call, values can overlap the other calls; inactive = below that.

SMILES	BoNT-A LC inh2	Anthrax LF inh2	Bead autofluor	BoNT-F LC inh
Cc1cccc(OC(C)C(=O)N2CCCc3ccccc32)c1 (stereo not drawn)	0	0	2481	-7
COc1ccccc1N1C(=O)Cc2ccccc2C1=O	0	-2	4973	1
CCOc1ccc(OCCCCn2cnc3ccccc3c2=O)cc1	0	-3	3231	-1
COc1ccc(-c2nnc(-c3ccc(N)cc3)o2)cc1	1	-6	9135	7
O=C(Nc1cc(S(=O)(=O)N2CCCC2)ccc1OCC(F)(F)F)c1ccncc1	0	6	4039	6
COc1ccc(S(=O)(=O)Nc2ccccc2SC)cc1C	-1	-1	23520*	-1
CCCCn1c(CCn2nc(C)c(Br)c2C)n[nH]c1=S	-2	0	23887*	0
Cc1nn(-c2ccccc2)c(Cl)c1C(=O)NCC1CCCO1 (stereo not drawn)	0	-11	2971	-1
Cc1nn(-c2ccccc2)c(C)c1C(=O)NCc1ccccc1F	-7	-6	3690	-6
CCOC(=O)/C(C#N)=C1\Nc2ccccc2N=C1N(CC(C)C)CC(C)C	38*	27	9201	30
CCN(CC)S(=O)(=O)c1cccc(NC(=O)CC2CCCC2)c1	-3	5	3152	7
O=C(O)C1(NS(=O)(=O)c2ccc(Cl)cc2)CCCCC1	?	-4	19428*	2
Cc1nc2c(C(=O)NCc3ccco3)cnn2c(C)c1Cc1ccc(F)cc1Cl	?	-15	21933*	3
CCOc1ncnc2c1sc1nc(C)cc(C)c12	1	-2	4168	-1
COc1cccc(-n2c(N)cc(=O)nc2SCC(=O)N2CCN(c3ccccc3)CC2)c1	1	1	5134	0
CC(C)C(NC(=O)c1cccs1)C(=O)NC1=NCCS1 (stereo not drawn)	?	-1	21605*	3
CC(C)C(CCNC(=O)CC(Cc1ccccc1)c1ccco1)c1ccco1 (stereo not drawn)	-1	-2	17138*	-3
CCc1ccc(S(=O)(=O)Nc2nnc(N)s2)cc1	-3	-2	3215	?
O=C(NC1CCCc2ccccc21)C1CCN(S(=O)(=O)c2ccccc2)CC1 (stereo not drawn)	1	-3	10345	1
O=C(Cn1[nH]c(=O)c2ccccc2c1=O)N1CCN(S(=O)(=O)c2ccc(Cl)cc2)CC1	0	2	3739	-1
Cc1ccc(S(=O)(=O)NC2CCC(C(=O)O)CC2)cc1 (stereo not drawn)	-1	1	17170*	-3
Cc1cc(NC(=O)CN2C(=O)NC3(CCCCC3)C2=O)ccc1N1CCCC1	-1	-5	5447	-19
COc1ccc(CC2CCOC2=O)cc1 (stereo not drawn)	5	-9	20533*	10
COc1ccccc1-c1cc(C(=O)Nc2cc(C)nn2-c2ccccc2)no1	3	-8	20928*	6
CC(C)(C)c1cn(-c2ccc(F)cc2)c(=S)[nH]1	?	0	19889*	9
SMILES	BoNT-A LC inh2	Anthrax LF inh2	Bead autofluor	BoNT-F LC inh
O=S(=O)(NCC1CN(S(=O)(=O)c2c(F)cccc2F)C1)c1ccc2c(c1)OCCO2	0	4	3973	2
CN(C)CCNC(=O)c1cc(Br)ccc1Cl	-1	0	21132*	0
Cc1ccc(C(=O)c2nccn2C)cc1C	-1	-1	5619	1
O=C(CSc1nnc2scc(-c3ccccc3)n12)Nc1nsc(-c2ccccc2)n1	1	0	20413*	2
O=C(c1cc(-c2ccc(Cl)c(Cl)c2)on1)N1CCN(c2ccccc2)CC1	-5	-4	21958*	-4
Cc1nc(NS(=O)(=O)c2ccccc2)sc1NC(=O)OC(C)C	0	2	5334	3
CCOC(=O)C1CCCN(C(=O)c2ccc(C(=O)c3ccccc3)cc2)C1 (stereo not drawn)	0	-6	?	0
CCCCOC(=O)CCCN1C(=O)/C(=C2\SC(=S)N(CCCC(=O)OCCCC)C2=O)SC1=S	65*	45*	4596	21
COc1ccc(C)cc1NC(=O)CN(C)S(=O)(=O)c1cccs1	1	-3	4852	-7
CCCCCC1NC(=O)NC1CCCCCC(=O)O (stereo not drawn)	7	1	18045*	11
Cc1nn(-c2ccccc2C(=O)O)c(=O)c2ccccc12	0	-3	22783*	-2
Cn1c(=O)c2c(ncn2CCN(CCO)Cc2ccccc2)n(C)c1=O	4	-14	20125*	8
CCN(CC)C(=O)c1ncn2c1c(=O)[nH]c1ccccc12	0	-4	3160	0
COc1cc(C(=O)NCc2cccs2)ccc1OCc1c(C)noc1C	0	-3	3697	-2
CCN1C(=O)CC(N2CCN(c3ccc(C(=O)c4ccncc4)cc3)CC2)C1=O (stereo not drawn)	?	-3	20385*	-2
Cc1c(C(=O)NCc2cccnc2)oc2c1C(=O)CC(C)(C)C2	7	0	21305*	8
CCOC(=O)c1ccc(N2CN=C3SCC(=O)N3C2)cc1	?	0	23262*	-3
CC1CCCCN1S(=O)(=O)c1ccc(NC(=O)CSc2nnnn2C)cc1 (stereo not drawn)	?	0	21890*	1
O=C1C(=O)c2ccc(-c3ccccc3)cc2-c2ccccc21	0	-1	16446*	0
COc1cccc(S(=O)(=O)N(C)C[C@@H]2OCc3cn(nn3)CCCC(=O)N([C@H](C)CO)C[C@H]2C)c1	0	0	2850	0
Cc1cc2c(cc1C)[n+](C)cn2CC(O)COCc1ccccc1 (stereo not drawn)	3	-3	22173*	4
COc1ccc(S(=O)(=O)O/N=C2\CCSc3ccc(C)cc32)cc1	-7	-1	21946*	-9
CCCCCc1nc2ccccc2c(=O)n1-c1ccc(Cl)cc1[N+](=O)[O-]	-3	0	23302*	-6
Cc1nn(Cc2ccccc2)c(Cl)c1C(=O)NCc1ccc(C)n1C	?	-7	19508*	2
Cc1ccc(C(C)NC(=O)c2ccncc2)cc1C (stereo not drawn)	1	-4	5880	1
COc1ccc(N2CCC(CNC(=O)Nc3ccccc3)C2)cc1 (stereo not drawn)	6	-13	19305*	-22
COc1ccc(NC2CCCN(C(=O)c3cc4ncccn4n3)C2)cc1 (stereo not drawn)	0	2	6276	2
Cc1ccc(-c2nnc(SCc3nc4ccccc4[nH]3)n2Cc2ccco2)cc1	0	-1	10056	-4
CCOC(=O)N1CCN(c2nc(C)c3c(n2)CC(C)CC3=O)CC1 (stereo not drawn)	0	-4	23668*	-1

From PubChem
